Test results taken from PubChem BioAssay (Tox21).
Records with an inconclusive call do not appear. Calls of active or inactive are those of the source. Unless noted, calls come from the whole dose curve; as a rule, active = well fitted curve in the direction sought with a large enough effect in the repeat runs; inconclusive = weak or mixed curves; inactive = no such curve, though single readings can be large; an effect the other way counts as inactive or inconclusive.

What was measured:
[1] = target: Progesterone receptor (Homo sapiens) (UniProt P06401); assay: qHTS assay to identify small molecule agonists of the progesterone receptor (PR) signaling pathway (AID 1346784; calls by dose curve; note: nearly all actives have a fitted effect of over 30% in size)
In short: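 Compounds were tested for PR agonism in HEK 293T cells bearing a beta-lactamase gene under UAS control. Treatment lasted 16 hr at 37C; signal came from fluorescence of a FRET substrate.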

[2] = target: Progesterone receptor (Homo sapiens) (UniProt P06401); assay: qHTS assay to identify small molecule antagonists of the progesterone receptor (PR) signaling pathway (AID 1346795; active = well fitted inhibition curve with a large enough effect in the signal ratio in the repeat runs, not every such curve was filed as active; the % refers to the signal ratio; note: potency is the fitted concentration of half-maximal effect)
In short: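 In HEK293T cells bearing the PR-UAS-bla reporter, compound effects on promegestone-driven (1 nM) beta-lactamase expression are assessed after 16 hr using a fluorescent FRET substrate incubated 2 hr at room temperature.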

[3] = qHTS assay to identify small molecule antagonists of the progesterone receptor (PR) signaling pathway - cell viability counter screen (AID 1346798); note: nearly all actives have a fitted effect of over 50% in size; note: potency is the fitted concentration of half-maximal effect
In short: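 Following a 4 hr attachment, PR-UAS-bla HEK293T cells in charcoal-stripped FBS medium were exposed to compounds with R5020 for 16 hr; CellTiter-Glo was added and luminescence read after 30 min at room temperature.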

[4] = qHTS assay to identify small molecule antagonists of the TGF-beta/Smad signaling pathway - cell viability counter screen (AID 1346824); note: nearly all actives have a fitted effect of over 50% in size
In short: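 SBE-bla HEK 293T cells, incubated overnight, then compound plus 0.25 ng/mL TGF-beta1 (stock added) for 5 hr at 37 C. Viability was read in the same wells by CellTiter-Glo luminescence after 30 min at room temperature.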

[5] = qHTS assay to identify small molecule agonists of the TGF-beta/Smad signaling pathway - cell viability counter screen (AID 1346829); note: top concentration of the series differs between compounds; nearly all actives have a fitted effect of over 45% in size
In short: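 After overnight seating at 37 C and 5% CO2, reporter cells got compounds for 5 hr and FRET substrate for 2 hr; cell viability then came from CellTiter-Glo luminescence.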

[6] = qHTS assay to identify small molecule agonists of the TGF-beta/Smad signaling pathway (AID 1346859; active = well fitted activation curve with a large enough effect in the signal ratio in the repeat runs, not every such curve was filed as active; the % refers to the signal ratio; note: series mostly up to about 77 µM)
In short: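 Each well held 4,000 SBE-bla HEK 293T cells incubated overnight before compound addition; 5 hr later the cleavable FRET substrate went on for 2 hr at room temperature, and fluorescence was read at two emissions.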

[7] = target: Thyrotropin-releasing hormone receptor (Homo sapiens) (UniProt P34981); assay: qHTS assay to identify small molecule antagonists of the thyrotropin-releasing hormone receptor (TRHR) signaling pathway (AID 1346877; active = well fitted inhibition curve with a large enough effect in the repeat runs, not every such curve was filed as active; note: series mostly up to about 51 µM)
In short: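 TRHR-expressing HEK293 cells were seeded, cultured 18 h at 37 °C, then loaded with calcium dye for 2 h. Compounds were pre-incubated 5 min at room temperature before 1 nM TRH (final) was added, and kinetic fluorescence was recorded for 3 min.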

[8] = target: Thyrotropin-releasing hormone receptor (Homo sapiens) (UniProt P34981); assay: qHTS assay to identify small molecule agonists of the thyrotropin-releasing hormone receptor (TRHR) signaling pathway (AID 1346891; calls by dose curve; note: series mostly up to about 58 µM)
In short: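 Screening of agonists relied on calcium signalling in HEK293 cells expressing human TRHR: dye loading 2 h at 37 °C preceded compound addition and a 3-min fluorescence time course.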

[9] = Caspase-3/7 induction in HepG2 cells by small molecules, qHTS assay (AID 1346978); note: nearly all actives have a fitted effect of over 15% in size
In short: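 Wild-type HepG2 cells, 2,000/well, settled 5 hr at 37 C and 5% CO2, then compound-treated for 17 hr; caspase-3/7 activity read by luminescent Caspase-Glo 3/7 after 30 min at room temperature.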

[10] = Caspase-3/7 induction in CHO-K1 cells by small molecules, qHTS assay (AID 1346980); note: nearly all actives have a fitted effect of over 15% in size
In short: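 Wild-type CHO-K1 cells exposed to compounds for 17hr at 37 C, 5% CO2. Caspase-3/7 activity then measured by Caspase-Glo 3/7 luminescence after 30min at room temperature.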

[11] = Caspase-3/7 induction in HepG2 cells by small molecules, qHTS cell viability counter screen (AID 1346981); note: series mostly up to about 92 µM; nearly all actives have a fitted effect of over 30% in size
In short: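 Wild-type HepG2 cells (2,000/well) were allowed to settle for 5 hr at 37 C, 5% CO2, then dosed with compounds in DMSO by pin transfer. After 16 hr at 37 C, CellTiter-Fluor was added and fluorescence read 1 hr later.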

[12] = target: Cytochrome P450 2D6 (Homo sapiens) (UniProt P10635); assay: Cytochrome P450 Family 2 Subfamily D Member 6 (CYP2D6) small molecule antagonists: luciferase reporter qHTS assay (AID 1671196); note: nearly all actives have a fitted effect of over 50% in size; note: potency is the fitted concentration of half-maximal effect
In short: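 CYP2D6 enzyme–substrate mix was held with compound for 10 min at room temperature, then NADPH regeneration solution was added and the reaction ran 1 h at room temperature. Luciferin product was detected by luminescence after 20 min with detection reagent.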

[13] = Caspase-3/7 induction in CHO-K1 cells by small molecules, qHTS cell viability counter screen (AID 1346979); note: nearly all actives have a fitted effect of over 35% in size; note: potency is the fitted concentration of half-maximal effect
In short: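 CellTiter-Fluor viability check, qHTS format: wild-type CHO-K1, 16hr compound treatment, 1hr reagent incubation, fluorescence read.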

[14] = target: Nuclear receptor subfamily 1 group I member 2 (Homo sapiens) (UniProt O75469); assay: Human pregnane X receptor (PXR) small molecule agonists, qHTS assay (AID 1346982); note: nearly all actives have a fitted effect of over 35% in size; note: potency is the fitted concentration of half-maximal effect
In short: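 PXR-Luc HepG2 cells (CYP3A4 promoter-driven luciferase) were seeded in medium with 5% charcoal-stripped FBS, left 5 hr at 37 C, then exposed to compounds in DMSO for 24 hr. Luminescence was read after ONE-Glo addition.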

[15] = target: Nuclear receptor subfamily 1 group I member 2 (Rattus norvegicus) (UniProt Q9R1A7); assay: Rat pregnane X receptor (rPXR) activation by small molecules, qHTS assay (AID 1346983); settings: rPXR luciferase reporter cells, One-Glo luminescence, 24 h; max activation: stronger effect = higher value; note: nearly all actives have a fitted effect of over 20% in size
In short: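 Cell-based rPXR activation assay: rPXR cells, 2,000 per well, rested 5hr at 37 C, then exposed to compounds in DMSO for 24 hr at 37 C. Luciferase activity read by One-Glo luminescence after 30 min at room temperature.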

[16] = target: Nuclear receptor subfamily 1 group I member 2 (Homo sapiens) (UniProt O75469); assay: CYP3A4 induction through human pregnane X receptor (PXR) by small molecules, qHTS assay (AID 1346984); note: nearly all actives have a fitted effect of over 40% in size
In short: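 DPX-2 cells (HepG2 co-transfected with PXR and CYP3A4 promoter-luciferase) treated with compounds 24 h at 37C; luciferin-IPA CYP3A4 substrate 3uM final added for 3 h, then One-Glo; luminescence read. qHTS format.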

[17] = target: Cytochrome P450 2C19 (Homo sapiens) (UniProt P33261); assay: Cytochrome P450 Family 2 Subfamily C Member 19 (CYP2C19) small molecule antagonists: luciferase reporter qHTS assay (AID 1671197); note: nearly all actives have a fitted effect of over 65% in size; note: potency is the fitted concentration of half-maximal effect
In short: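 Inhibition of CYP2C19 was scored from loss of luminescence in a P450-Glo proluciferin substrate assay, NADPH-started and run 1 h at 37C, with ketoconazole as positive control.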

[18] = qHTS assay to identify small molecule agonists of the progesterone receptor (PR) signaling pathway - cell viability counter screen (AID 1346799; calls by dose curve; note: nearly all actives have a fitted effect of over 45% in size; note: potency is the fitted concentration of half-maximal effect)
In short: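 Here, 3,000 PR-UAS-bla HEK293T cells per well were treated with compounds for 16 hr after a 6 hr preincubation at 37C and 5% CO2; cell viability is the CellTiter-Glo luminescence signal.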

[19] = Human pregnane X receptor (PXR) small molecule agonists, qHTS cell viability counter screen (AID 1346977); note: nearly all actives have a fitted effect of over 50% in size; note: potency is the fitted concentration of half-maximal effect
In short: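 Tox21 qHTS format; PXR-Luc HepG2, 2,000/well, charcoal-stripped FBS 5%. Cpd exposure 24hr. Read: CellTiter-Fluor fluorescence, multiplexed with luciferase.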

[20] = target: Nuclear receptor subfamily 1 group I member 2 (Homo sapiens) (UniProt O75469); assay: Human pregnane X receptor (PXR) activation by small molecules, qHTS assay (AID 1346985); note: nearly all actives have a fitted effect of over 40% in size
In short: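 DPX-2 cells (HepG2 co-transfected with a PXR response element and a CYP3A4-promoter luciferase construct) were seeded at 2,000 per well, rested 5 hr at 37C, then exposed to DMSO-dissolved compounds for 24 hr. Activation was read as luciferase luminescence.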
% is set by controls: 0 for no effect and ±100 for the full control effect.

Cytochrome P450 2C19 (Homo sapiens), sequence (P33261 whole entry, looked up): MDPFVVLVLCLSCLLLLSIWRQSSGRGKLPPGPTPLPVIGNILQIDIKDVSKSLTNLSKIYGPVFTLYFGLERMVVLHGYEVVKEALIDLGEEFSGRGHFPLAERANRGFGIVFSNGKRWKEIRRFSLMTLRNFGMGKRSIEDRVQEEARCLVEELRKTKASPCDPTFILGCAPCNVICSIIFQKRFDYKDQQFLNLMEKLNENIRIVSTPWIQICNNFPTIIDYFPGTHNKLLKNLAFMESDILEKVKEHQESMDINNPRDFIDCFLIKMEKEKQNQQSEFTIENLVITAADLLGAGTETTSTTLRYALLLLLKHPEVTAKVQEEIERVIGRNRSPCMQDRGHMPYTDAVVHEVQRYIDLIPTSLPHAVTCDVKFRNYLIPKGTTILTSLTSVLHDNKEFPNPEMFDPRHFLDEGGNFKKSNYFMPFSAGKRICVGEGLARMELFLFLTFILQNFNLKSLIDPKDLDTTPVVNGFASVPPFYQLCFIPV
Progesterone receptor (Homo sapiens), sequence (P06401 whole entry, looked up): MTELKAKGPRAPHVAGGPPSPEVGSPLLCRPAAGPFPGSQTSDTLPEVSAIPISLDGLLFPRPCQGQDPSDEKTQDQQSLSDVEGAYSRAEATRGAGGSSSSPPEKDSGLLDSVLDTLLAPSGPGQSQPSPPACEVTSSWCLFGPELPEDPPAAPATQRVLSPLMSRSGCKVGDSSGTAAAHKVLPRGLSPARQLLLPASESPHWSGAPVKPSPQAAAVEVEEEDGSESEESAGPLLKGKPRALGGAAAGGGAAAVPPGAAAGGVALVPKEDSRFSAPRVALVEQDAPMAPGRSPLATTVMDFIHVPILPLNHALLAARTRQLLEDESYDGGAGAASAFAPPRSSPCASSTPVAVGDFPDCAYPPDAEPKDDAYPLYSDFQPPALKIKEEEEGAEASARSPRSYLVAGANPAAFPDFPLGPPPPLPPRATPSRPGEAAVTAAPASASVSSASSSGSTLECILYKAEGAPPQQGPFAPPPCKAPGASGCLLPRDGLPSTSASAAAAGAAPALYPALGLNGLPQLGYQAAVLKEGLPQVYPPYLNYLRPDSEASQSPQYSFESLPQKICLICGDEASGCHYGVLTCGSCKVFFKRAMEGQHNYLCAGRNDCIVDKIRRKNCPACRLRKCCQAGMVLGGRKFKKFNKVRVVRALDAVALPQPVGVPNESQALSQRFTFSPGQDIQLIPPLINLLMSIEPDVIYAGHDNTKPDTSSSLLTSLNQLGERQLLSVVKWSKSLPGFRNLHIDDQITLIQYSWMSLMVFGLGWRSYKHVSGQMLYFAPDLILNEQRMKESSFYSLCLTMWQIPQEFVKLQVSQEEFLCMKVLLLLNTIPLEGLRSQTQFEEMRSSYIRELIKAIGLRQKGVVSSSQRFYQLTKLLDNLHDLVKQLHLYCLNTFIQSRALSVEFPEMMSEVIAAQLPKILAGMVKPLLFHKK
Nuclear receptor subfamily 1 group I member 2 (Homo sapiens), sequence (O75469 whole entry, looked up): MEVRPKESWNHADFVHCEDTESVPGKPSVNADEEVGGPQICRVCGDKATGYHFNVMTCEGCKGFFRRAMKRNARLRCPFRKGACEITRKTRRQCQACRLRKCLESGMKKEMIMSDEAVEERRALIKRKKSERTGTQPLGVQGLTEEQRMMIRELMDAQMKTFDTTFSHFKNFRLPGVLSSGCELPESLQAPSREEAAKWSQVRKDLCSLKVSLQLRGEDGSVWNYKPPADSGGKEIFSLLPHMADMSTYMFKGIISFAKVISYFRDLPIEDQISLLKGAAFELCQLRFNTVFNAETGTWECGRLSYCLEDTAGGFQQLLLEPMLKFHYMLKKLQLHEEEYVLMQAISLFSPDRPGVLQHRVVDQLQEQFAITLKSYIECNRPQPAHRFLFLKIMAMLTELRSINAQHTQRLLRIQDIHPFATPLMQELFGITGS
Cytochrome P450 2D6 (Homo sapiens), sequence (P10635 whole entry, looked up): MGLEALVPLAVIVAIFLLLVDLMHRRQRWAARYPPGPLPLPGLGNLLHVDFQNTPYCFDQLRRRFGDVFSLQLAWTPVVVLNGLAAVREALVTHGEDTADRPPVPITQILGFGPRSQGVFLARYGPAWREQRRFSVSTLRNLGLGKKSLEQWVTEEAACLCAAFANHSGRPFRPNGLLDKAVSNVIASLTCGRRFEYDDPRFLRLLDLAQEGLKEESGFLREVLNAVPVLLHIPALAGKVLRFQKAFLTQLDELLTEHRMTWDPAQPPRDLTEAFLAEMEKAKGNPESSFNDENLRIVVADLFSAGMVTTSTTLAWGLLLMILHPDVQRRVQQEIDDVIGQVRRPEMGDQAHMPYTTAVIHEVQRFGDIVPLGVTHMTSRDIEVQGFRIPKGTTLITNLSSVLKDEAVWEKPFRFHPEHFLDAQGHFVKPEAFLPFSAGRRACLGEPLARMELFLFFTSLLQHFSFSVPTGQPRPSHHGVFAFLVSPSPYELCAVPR
Nuclear receptor subfamily 1 group I member 2 (Rattus norvegicus), sequence (Q9R1A7 whole entry, looked up): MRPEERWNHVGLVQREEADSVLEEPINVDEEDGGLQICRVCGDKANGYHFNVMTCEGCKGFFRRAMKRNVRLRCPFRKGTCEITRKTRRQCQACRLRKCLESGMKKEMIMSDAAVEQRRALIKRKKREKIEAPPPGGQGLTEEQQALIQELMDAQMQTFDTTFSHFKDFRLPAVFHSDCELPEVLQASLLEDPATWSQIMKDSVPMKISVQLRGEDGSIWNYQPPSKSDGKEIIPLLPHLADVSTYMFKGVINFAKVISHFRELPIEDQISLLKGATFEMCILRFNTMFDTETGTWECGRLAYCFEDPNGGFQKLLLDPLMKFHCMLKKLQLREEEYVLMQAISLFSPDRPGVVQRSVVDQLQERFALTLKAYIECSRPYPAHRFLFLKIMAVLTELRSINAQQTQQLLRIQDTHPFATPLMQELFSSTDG
Thyrotropin-releasing hormone receptor (Homo sapiens), sequence (P34981 whole entry, looked up): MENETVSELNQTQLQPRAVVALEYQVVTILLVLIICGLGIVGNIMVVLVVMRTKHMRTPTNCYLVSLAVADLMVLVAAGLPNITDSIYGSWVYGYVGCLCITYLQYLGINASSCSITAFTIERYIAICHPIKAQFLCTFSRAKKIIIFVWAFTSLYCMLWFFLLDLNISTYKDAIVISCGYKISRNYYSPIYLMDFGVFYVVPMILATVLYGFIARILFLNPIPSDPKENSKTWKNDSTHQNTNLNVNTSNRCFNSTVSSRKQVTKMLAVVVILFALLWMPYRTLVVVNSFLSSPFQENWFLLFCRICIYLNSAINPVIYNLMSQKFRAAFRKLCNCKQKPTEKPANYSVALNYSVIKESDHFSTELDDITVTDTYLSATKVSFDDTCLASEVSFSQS

Nc1cc(C(=O)O)c(O)c(S(=O)(=O)O)c1
inactive: Potency [1] | Potency [2] | Potency [3] | Potency [4] | outcome [5] | Potency [6] | outcome [7] | Potency [8] | Potency [9] | Potency [10] | Potency [11]
active: Potency [12] 35.1 µM

COc1ccc(C(=O)N2CCN(CC(=O)N3CCOCC3)CC2)cc1
inactive: Potency [1] | Potency [2] | Potency [3] | Potency [4] | outcome [5] | Potency [6] | outcome [7] | Potency [8] | Potency [9] | Potency [13] | Potency [10] | Potency [11] | Potency [14] | max activation [15] -1.44% | Potency [16] | Potency [12] | Potency [17]

CCCCCCCCCOS(=O)(=O)O
active: Potency [17] 79.6 µM
inactive: Potency [1] | Potency [2] | Potency [18] | Potency [4] | outcome [5] | Potency [6] | outcome [7] | Potency [8] | Potency [19] | Potency [9] | Potency [13] | Potency [10] | Potency [11] | Potency [14] | Potency [12]

NCC(=O)CCC(=O)O
inactive: Potency [1] | Potency [2] | Potency [18] | Potency [4] | outcome [5] | Potency [6] | Potency [19] | Potency [9] | Potency [13] | Potency [10] | Potency [11] | Potency [14] | max activation [15] -1.79% | Potency [16] | Potency [12]

CN1CCC(N(Cc2cccs2)c2ccccc2)CC1
inactive: Potency [1] | Potency [4] | outcome [5] | Potency [6] | Potency [9] | Potency [10] | Potency [17]
active: Potency [3] 23.7 µM | Potency [18] 15 µM | Potency [12] 0.436 µM

CN(C)C(=O)NC1(c2ccccc2)CCN(CC[C@@]2(c3ccc(F)c(F)c3)CN(C(=O)c3ccccc3)CCO2)CC1
inactive: Potency [1] | Potency [2] | Potency [18] | Potency [4] | Potency [6] | outcome [7] | Potency [8] | Potency [9] | Potency [10]
active: Potency [12] 26.2 µM

CN(C)CCN(Cc1ccc(Cl)cc1)c1ccccn1
active: Potency [12] 0.275 µM
inactive: Potency [1] | Potency [2] | Potency [18] | Potency [4] | outcome [5] | Potency [6] | outcome [7] | Potency [8] | Potency [9] | Potency [10] | Potency [11]

CC(C)OC(=O)C(C)N(C(=O)c1ccccc1)c1ccc(F)c(Cl)c1 (stereo unspecified)
active: Potency [2] 24.3 µM | Potency [14] 2.73 µM
inactive: Potency [1] | Potency [4] | outcome [5] | Potency [6] | outcome [7] | Potency [8] | Potency [9] | Potency [10] | Potency [12]

C=C1C(=C/C=C2\CCC[C@]3(C)[C@@H]([C@H](C)/C=C/[C@@H](O)C4CC4)CC[C@@H]23)C[C@@H](O)C[C@@H]1O
inactive: Potency [1] | Potency [4] | outcome [5] | Potency [9] | Potency [10] | max activation [15] 5.08% | Potency [16]
active: Potency [2] 11.9 µM | Potency [13] 18.8 µM | Potency [14] 16.8 µM | Potency [17] 7.76 µM

COc1cc2nc(N3CCN(C(=O)C4COc5ccccc5O4)CC3)nc(N)c2cc1OC (stereo unspecified)
inactive: Potency [1] | Potency [2] | Potency [4] | outcome [5] | Potency [9] | Potency [10] | max activation [15] -0.947% | Potency [12] | Potency [17]
active: Potency [19] 26.6 µM

COCC(C)OC(C)=O (stereo unspecified)
inactive: Potency [1] | Potency [3] | Potency [18] | Potency [4] | outcome [5] | Potency [6] | Potency [19] | Potency [9] | Potency [13] | Potency [10] | Potency [11] | Potency [12] | Potency [17]

CC(C)CC(=O)C1C(=O)c2ccccc2C1=O
inactive: Potency [1] | Potency [2] | Potency [4] | outcome [5] | Potency [6] | outcome [7] | Potency [8] | Potency [19] | Potency [9] | Potency [10] | Potency [12]
active: Potency [13] 61.1 µM | Potency [17] 39.9 µM

Cc1cc(C(=O)O)ccc1[N+](=O)[O-]
active: Potency [12] 56.5 µM
inactive: Potency [1] | Potency [3] | Potency [18] | Potency [4] | outcome [5] | Potency [6] | outcome [7] | Potency [8] | Potency [19] | Potency [9] | Potency [13] | Potency [10] | Potency [11]

CNCCCN1c2ccccc2CCc2ccccc21
active: Potency [3] 18.8 µM | Potency [18] 21.1 µM | Potency [19] 23.7 µM
inactive: Potency [1] | Potency [4] | outcome [5] | Potency [6] | Potency [10] | Potency [14] | max activation [15] -1.95% | Potency [16] | Potency [17]

COc1cc2nc(N(C)CCCNC(=O)C3CCCO3)nc(N)c2cc1OC (stereo unspecified)
inactive: Potency [1] | Potency [2] | Potency [4] | outcome [5] | Potency [6] | outcome [7] | Potency [8] | Potency [9] | Potency [10] | Potency [11] | max activation [15] -4.32% | Potency [16] | Potency [20] | Potency [17]
active: Potency [13] 21.1 µM

O=C1C(O)=C(O)C(=O)C(O)=C1O
inactive: Potency [1] | Potency [2] | Potency [4] | outcome [5] | Potency [6] | Potency [19] | Potency [9] | Potency [13] | Potency [10] | Potency [11] | Potency [14] | max activation [15] -2.91% | Potency [16] | Potency [12] | Potency [17]

O=S(=O)(Oc1ccc(Cl)cc1)c1ccccc1
inactive: Potency [1] | Potency [3] | outcome [5] | Potency [6] | outcome [7] | Potency [8] | Potency [19] | Potency [9] | Potency [13] | Potency [10] | Potency [11]
active: Potency [2] 24.3 µM | Potency [14] 54.5 µM | Potency [12] 31.7 µM | Potency [17] 0.894 µM
